The list is not random: actives were taken first. Their share in the collection is about 3.2%.
VDR inh: vitamin D3 receptor (human) inhibition; VDR-SRC2-3 peptide fluorescence polarization, 2 h; 400,000 tested, 0.93% active; P11473; Potency, µM, inactives show max response, negative = inhibition, hits mostly inhibitors; AID 504847; note: potency is the fitted concentration of half-maximal effect
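Fluorescence polarization assay of small-molecule disruption of VDR binding to coregulator peptide SRC2-3. Compounds and controls pin-transferred, then read after 2 h incubation at ambient room temperature.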
PLK1 PBD block: PLK1 (human) polo-box domain binding inhibition. Plk1 PBD binding of FITC phosphopeptide, fluorescence polarization. Potency, µM, for the others: max response, negative = inhibition, most hits filed as inhibitors. 360,000 tested, 2.8% active; note: potency is the fitted concentration of half-maximal effect; series mostly up to about 57 µM; nearly all actives have a fitted effect of over 65% in size
USP2a inh: USP2a (human) protease inhibition. 330,000 tested, 0.01% active. USP2 core, Ub-CHOP2 coupled fluorogenic reporter, 485/531. O75604. AID 463254. Potency, µM (series often up to 38.3 µM), inactives show at the highest dose activity change, negative = inhibition, most hits filed as inhibitors;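 note: potency is the fitted concentration of half-maximal effect; plate controls were DMSO wells for no effect and full inhibition by NEM control for full effect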
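Cell-free coupled assay: 10nM USP2 core preincubated 30min RT with compound in Tris-HCl pH 8.0/CaCl2/CHAPS buffer, then 25nM Ub-CHOP2 and 25nM reporter substrate; fluorescence (Ex 485/Em 531) read after 60min RT, normalized to NEM inhibition, concentration-response curves fitted.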
USP1-UAF1 inh: USP1/UAF1 (human) deubiquitinase inhibition; 390,000 tested, 0.23% active; Potency, µM (titrated, usually from 57.1 µM), for the others: at the highest dose activity change, negative = inhibition, usual class: inhibitors; recombinant USP1/UAF1, Ub-Rhodamine cleavage fluorescence; note: potency is the fitted concentration of half-maximal effect; nearly all actives have a fitted effect of over 60% in size
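1 nM enzyme complex + cpd, 15 min RT; start with Ub-Rho 150nM final; kinetic fluorescence ex 480/em 540, 6 reads q60 s. Buffer 50mM HEPES pH 7.8, 0.5mM EDTA, 0.1 mg/ml BSA, 1mM TCEP, 0.01% Tween-20.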
GALK inh: blocks human galactokinase activity. P51570. Purified GALK, Kinase-Glo residual ATP luminescence. Potency, µM (top dose mostly 57.5 µM), inactives show at the highest dose activity change, negative = inhibition, usual class: inhibitors. 270,000 tested, 0.007% active. AID 1868; note: potency is the fitted concentration of half-maximal effect
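Human GALK (5 nM) with 35 uM ATP and 100 uM galactose in 20 mM HEPES pH 8.0, 5 mM MgCl2, 60 mM NaCl, 1 mM DTT, 0.01% BSA. After 1 h at room temperature, leftover ATP was read by Kinase-Glo Plus luminescence.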
FBPA coupling cs: inhibits coupling enzyme system, counter-screen for aldolase hits. coupling enzyme system counterscreen, AmpLite Red fluorescence. activity change, negative = inhibition, % at 58.2 µM, hits read low. 290,000 tested, 0.67% active. AID 2472; in the data active = activity change below about -30%
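Coupling enzymes only (glyceraldehyde-3-phosphate) + compound, at 57.5 uM final, 10 min RT; add substrate/coupling/AmpLite Red mix, 20 min RT; fluorescence ex 525/em 598 nm. Actives flag coupling-system interference.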
Active calls of the source: *; ? = inconclusive; . = no result shown. Unless noted, calls come from the whole dose curve; as a rule, active = well fitted curve in the direction sought with a large enough effect; inconclusive = small, poorly fitted or top-dose-only effect, or another doubt; inactive = no such curve, though single readings can be large; an effect the other way counts as inactive or inconclusive. Unless noted, % is set by controls: 0 for no effect and ±100 for the full control effect.

SMILES	VDR inh	PLK1 PBD block	USP2a inh	USP1-UAF1 inh	GALK inh	FBPA coupling cs
C[C@@]12C(=O)Nc3ccc(F)cc3C(=O)N1[C@H]1c3ccccc3OC[C@@H]1[C@@H]2c1ccccc1	-18%	24µM*	4%	10%	.	.
O=C(Nc1ccc2c(c1)OCO2)OCc1ccccc1	-7%	0%	-1%	?	1%	0
CCC(CC)C1=NN2C(=N)/C(=C/c3ccc(OC(=O)c4ccco4)cc3)C(=O)N=C2S1	-22%	30µM*	4%	-25%	6%	5
CC1CC(=O)c2cc(-c3ccccc3)oc2C1 (stereo unspecified)	.	4%	.	-19%	.	.
COc1ccc(-c2csc(Nc3ccccc3)n2)cc1	7%	-12%	2%	-24%	-1%	-5
O=[N+]([O-])c1cccc(-c2ccc3nnc(SCc4ccccn4)n3n2)c1	?	24µM*	2%	-21%	7%	0
Cc1ccc(NC(=O)Cn2c(=S)[nH]c3ccccc32)cc1	-14%	24µM*	-5%	-14%	0%	1
S=c1[nH]nc(Cc2c[nH]c3ccccc23)o1	-11%	-15%	0%	?	-3%	-1
Cc1ccc(C2C3CSCC=C3C(C#N)=C(N)C2(C#N)C#N)cc1 (stereo unspecified)	?	?	3%	?	-2%	-6
CC(Cc1ccccc1)NC(=O)C1(c2ccccc2)CCOCC1 (stereo unspecified)	-5%	3%	3%	-11%	-4%	-2
Cc1ccc(S(=O)(=O)N2[C@@H](c3ccc(C(C)(C)C)cc3)C(C(=O)O)=CC[C@H]2c2cccs2)cc1	-8%	24µM*	-4%	-12%	.	.
COc1ccccc1NC(=O)COc1ccc(C(=O)OCC(=O)NC(C)(C)C)cc1OC	5%	-2%	1%	-23%	12%	6
O=C(Nc1cccc(-n2cccn2)c1)C1CCCN(Cc2cc3ccccc3[nH]2)C1 (stereo unspecified)	?	21µM*	0%	-20%	.	-1
O=C(CCN1C(=O)/C(=C/c2ccccc2Cl)SC1=S)Nc1ccccc1C(=O)O	79µM*	24µM*	-9%	?	-1%	10
CCc1c(C)sc(NC(=O)Cn2nc(C)c([N+](=O)[O-])c2C)c1C(N)=O	?	6µM*	1%	-20%	1%	-1
COc1cc(CNCCCN2CCOCC2)cc(Br)c1OCc1ccc(Cl)cc1	-3%	1%	1%	-20%	0%	1
CCc1nnc(NC(=O)c2nc(Cl)ccc2Cl)s1	-8%	-11%	0%	-12%	-6%	.
Cc1ccnc(SCc2cc(=O)c(OC(=O)c3cc([N+](=O)[O-])ccc3Cl)co2)n1	-12%	24µM*	0%	-6%	1%	1
O=C(NCc1ccccc1)c1ccc2c(=O)[nH]c3c(C(=O)NCC4CCCO4)sc(=S)n3c2c1 (stereo unspecified)	-14%	?	-1%	-17%	-2%	4
COc1ccc(C2C(C(N)=O)=C(C)Nc3nc(-c4ccccc4Cl)nn32)cc1 (stereo unspecified)	-4%	.	.	-7%	.	.
COc1ccccc1N1CCN(C(=O)CSc2ncnc3scc(-c4ccccc4)c23)CC1	?	15µM*	2%	-8%	2%	-2
COc1cc2c(cc1OC)C(c1cccc([N+](=O)[O-])c1)N(C(=O)c1ccccc1C(=O)O)CC2 (stereo unspecified)	9%	-16%	3%	-7%	-3%	-2
CCOC(=O)NC(=O)CSc1nnc(C2CC2)n1Cc1ccco1	-6%	-9%	3%	-9%	11%	-2
O=C(NCCCN1CCCC1=O)c1ccc2c(=O)n(Cc3ccco3)c(=S)[nH]c2c1	-4%	4.7µM*	3%	-13%	-1%	0
COc1ccc(OC)c(N2C(=O)[C@@H]3C(c4ccccc4Cl)=NO[C@@H]3C2=O)c1	-2%	19µM*	-1%	-16%	0%	-4
SMILES	VDR inh	PLK1 PBD block	USP2a inh	USP1-UAF1 inh	GALK inh	FBPA coupling cs
CC1(C)CC(=O)C2=C(C1)NC(Nc1nc3ccccc3o1)=NC2c1ccccc1Cl (stereo unspecified)	-5%	.	.	.	.	.
CCSc1nccc(-c2nn(-c3ccc(C)cc3)ccc2=O)n1	5%	-9%	4%	-13%	1%	0
C#CCOCCOCCOCCNc1nc(N2CCN(C(=O)CCCCCCCCCCNC(=O)[C@H]([C@@H](C)CC)n3cc(CCCCCN)nn3)CC2)nc(N2CCN(C(=O)CCCCCCCCCCNC(=O)[C@@H]([C@H](C)CC)n3cc(CCCCCN)nn3)CC2)n1	.	.	5µM*	.	.	.
Cc1cc(C(=O)Nc2cccc([N+](=O)[O-])c2C)cs1	-4%	-11%	2%	-18%	3%	0
O=C(Nc1ccc(Cl)cc1)Nc1ccc(Br)cn1	-22%	30µM*	3%	-16%	-1%	0
COc1ccc(-c2cc(C(F)(F)F)n3ncc(C(=O)NCC4CCCO4)c3n2)cc1 (stereo unspecified)	-10%	7.5µM*	4%	6%	-4%	3
C/C(CCc1ccco1)=N\NC(=O)CNc1cccc2ccccc12	-10%	?	-14%	-15%	-2%	-55*
O=[N+]([O-])c1ccc(/C=N/n2c(COc3ccccc3)n[nH]c2=S)cc1	-14%	?	0%	-18%	2%	11
Cc1ccc([C@@H]2C3COCC=C3C(C#N)=C(N)C2(C#N)C#N)o1 (stereo partly specified)	?	-29%	5%	32µM*	8%	3
CCCCCCCc1nc2nc(C)c(Br)c(=O)n2[nH]1	-7%	27µM*	5%	-7%	-4%	5
CCN(CC)CCNC(=O)c1cn(CC)c2ccc(S(=O)(=O)N3CCc4ccccc4C3)cc2c1=O	-17%	27µM*	1%	?	-2%	-1
Cn1c(SSc2ccc(-c3cccnc3)n2C)ccc1-c1cccnc1	?	4.2µM*	.	?	.	.
N/C(Cc1cccc2ccccc12)=N\OC(=O)Cc1cccs1	7%	0%	2%	-20%	2%	-40*
COc1ccccc1C(=O)N1CCN(c2cccc(Cl)c2)CC1	-18%	24µM*	2%	-10%	2%	-3
COC(=O)C1=C(N)OC2=C(C(=O)CC(C)(C)C2)C1c1ccoc1 (stereo unspecified)	-21%	4.7µM*	-1%	-8%	9%	0
O=C(CSc1nc2ccccc2[nH]1)Nc1cccc(S(=O)(=O)N2CCOCC2)c1	-5%	-22%	3%	-2%	-2%	1

Screening data: PubChem BioAssay, National Center for Advancing Translational Sciences (NCATS)
